From PubChem BioAssay (EPA / NIEHS)
Results filed as inconclusive are left out. Activity calls are given as the source filed them. Rule for the calls: active = hit-call score of the fitted dose curve at least 0.9, where 1 is the maximum; inconclusive = response in the unintended direction; inactive = score below 0.9.

target: Nuclear receptor subfamily 1 group I member 2 (Homo sapiens) (UniProt O75469); test: NVS_NR_hPXR: NovaScreen (NVS) Nuclear Receptor Binding Assay for human Pregnane X Receptor (PXR) (AID 2283365);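 note: a drop in FRET signal versus DMSO baseline means the compound binds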
Procedure: NVS_NR_hPXR is a biochemical, single-readout assay that uses extracted gene-proteins in a cell-free assay. Measurements were taken 2 hours after chemical dosing in a 384-well plate.NVS_NR_hPXR is one of one assay component(s) measured or calculated from the NVS_NR_hPXR assay. It is designed to make measurements of fluorescent resonance energy transfer, a form of binding reporter, as detected with fluorescent resonance energy transfer signals by Time-Resolved Fluorescence Resonance Energy Transfer (TR-FRET) technology.Data from the assay component NVS_NR_hPXR was analyzed into 1 assay endpoint. This assay endpoint, NVS_NR_hPXR, was analyzed in the positive analysis fitting direction relative to DMSO as the negative control and baseline of activity. Using a type of binding reporter, loss-of-signal activity can be used to understand changes in the binding as they relate to the gene NR1I2. Furthermore, this assay endpoint can be referred to as a primary readout, because the performed assay has only produced 1 assay endpoint. To generalize the intended target to other relatable targets, this assay endpoint is annotated to the nuclear receptor intended target family, where the subfamily is non-steroidal.
Binding assays used specific radioligands (tritiated, iodinated) with non-radioactive competitive displacement ligands in agonist or antagonist protocols (as indicated) and various reference compounds and inhibitors to titrate specific binding to receptors and transporters. Most enzyme assays (CYPs, kinases, phosphatases, proteases, HDACs) used recombinant protein and specific substrates (fluorescence mostly, some colorimetric and radioactive) and inhibitors, followed by a biochemical separation of substrate and product. All assays for the biochemical HTS were initially run in duplicate at a single concentration (10 uM for CYP450 assays and 25 uM for all others). […] Each assay was run with positive and negative controls, and concurrent controls on every plate. The follow-up (secondary) screen tested active chemical-pairs in concentration series, as well as a few additional assays not tested in the primary screen, some selected negative inactives, and several cases re-run in the concentration series for confirmatory purposes.

Nuclear receptor subfamily 1 group I member 2 (Homo sapiens), sequence (O75469 whole entry, looked up): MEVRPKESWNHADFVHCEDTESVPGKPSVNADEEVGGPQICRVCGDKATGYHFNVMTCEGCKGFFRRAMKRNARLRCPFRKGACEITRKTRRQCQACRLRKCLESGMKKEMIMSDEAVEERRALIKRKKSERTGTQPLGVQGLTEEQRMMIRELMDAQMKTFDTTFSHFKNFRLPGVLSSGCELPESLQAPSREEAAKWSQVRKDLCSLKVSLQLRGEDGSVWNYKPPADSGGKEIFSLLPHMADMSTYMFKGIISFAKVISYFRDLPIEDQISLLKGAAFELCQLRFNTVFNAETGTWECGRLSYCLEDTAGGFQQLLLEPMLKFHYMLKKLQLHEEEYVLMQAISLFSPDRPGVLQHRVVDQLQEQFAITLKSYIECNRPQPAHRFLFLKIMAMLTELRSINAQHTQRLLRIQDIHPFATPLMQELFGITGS

Compound	outcome	AC50
OCC1CO1 (stereo not given)	inactive	–
CC(C)(C)N(NC(=O)c1ccc(Cl)cc1)C(=O)c1ccccc1	inactive	–
CC1(C)CN=C(NN=C(/C=C/c2ccc(C(F)(F)F)cc2)/C=C/c2ccc(C(F)(F)F)cc2)NC1	–	7.48 µM (active)
O=P(OCC(Br)CBr)(OCC(Br)CBr)OCC(Br)CBr (stereo not given)	–	0.423 µM (active)
CCCCN(CCCC)N=O	inactive	–
CCCCOCCOP(=O)(OCCOCCCC)OCCOCCCC	–	5.67 µM (active)
CO/N=C(/C(=O)OC)c1ccccc1COc1ccccc1C	inactive	–
CCCCCCCc1ccc(O)cc1	inactive	–
CCCCN(CC)C(=O)SCCC	inactive	–
O=NN1CCCC1	inactive	–
